In experiment [1] the target is Dual specificity protein kinase CLK3 (Homo sapiens) (UniProt P49761). The settings on record: at 1 µM.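 Also: each value is the mean inhibition of CLK3.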
In experiment [2] the target is Dual specificity tyrosine-phosphorylation-regulated kinase 1A (Homo sapiens) (UniProt Q13627). The settings on record: at 0.1 µM.
Experiment [3] shares this target. Conditions: at 1 µM.
Experiment [4] concerns the target Dual specificity tyrosine-phosphorylation-regulated kinase 1B (Homo sapiens) (UniProt Q9Y463). The settings on record: at 0.1 µM.
For experiment [5] the target is unchanged. The settings on record: at 1 µM.
In experiment [6] the target is T1, Dual specificity tyrosine-phosphorylation-regulated kinase 2 (Homo sapiens) (UniProt Q92630).
T1 sequence (whole entry): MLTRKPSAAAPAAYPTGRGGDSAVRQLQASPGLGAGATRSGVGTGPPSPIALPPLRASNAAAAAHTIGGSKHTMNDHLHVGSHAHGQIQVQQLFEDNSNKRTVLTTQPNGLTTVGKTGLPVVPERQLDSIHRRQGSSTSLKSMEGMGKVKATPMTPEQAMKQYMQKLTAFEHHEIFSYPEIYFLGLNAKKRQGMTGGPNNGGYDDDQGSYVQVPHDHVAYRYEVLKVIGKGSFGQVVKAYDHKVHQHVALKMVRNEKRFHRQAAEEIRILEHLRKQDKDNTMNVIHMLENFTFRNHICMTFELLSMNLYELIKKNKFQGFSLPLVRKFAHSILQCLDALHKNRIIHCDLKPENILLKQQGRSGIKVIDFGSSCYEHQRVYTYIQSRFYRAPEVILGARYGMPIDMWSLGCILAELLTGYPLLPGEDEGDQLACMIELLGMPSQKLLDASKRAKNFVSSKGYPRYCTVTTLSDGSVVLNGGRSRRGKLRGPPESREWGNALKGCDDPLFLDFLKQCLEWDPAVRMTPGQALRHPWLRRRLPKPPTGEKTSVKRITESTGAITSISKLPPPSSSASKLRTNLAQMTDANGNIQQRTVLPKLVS
Conditions: at 0.1 µM.

In experiment [7] the target is T1, Dual specificity tyrosine-phosphorylation-regulated kinase 2 (Homo sapiens). Conditions: at 1 µM.
Experiment [8] has as its target Glycogen synthase kinase-3 alpha (Homo sapiens) (UniProt P49840). Conditions: at 0.1 µM.
Experiment [9] shares this target. Conditions: at 1 µM.
The target of experiment [10] is Glycogen synthase kinase-3 beta (Homo sapiens) (UniProt P49841). Conditions: at 0.1 µM.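 Also: values are mean percent inhibition of GSK3B activity, from the GSK Published Kinase Inhibitor Set (PKIS) screening dataset.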

Usually inhibition stands for the change of the read-out against control, counted positive when it falls.

Structures are written as SMILES.

Dual specificity tyrosine-phosphorylation-regulated kinase 1B (Homo sapiens), sequence (Q9Y463 whole entry, looked up): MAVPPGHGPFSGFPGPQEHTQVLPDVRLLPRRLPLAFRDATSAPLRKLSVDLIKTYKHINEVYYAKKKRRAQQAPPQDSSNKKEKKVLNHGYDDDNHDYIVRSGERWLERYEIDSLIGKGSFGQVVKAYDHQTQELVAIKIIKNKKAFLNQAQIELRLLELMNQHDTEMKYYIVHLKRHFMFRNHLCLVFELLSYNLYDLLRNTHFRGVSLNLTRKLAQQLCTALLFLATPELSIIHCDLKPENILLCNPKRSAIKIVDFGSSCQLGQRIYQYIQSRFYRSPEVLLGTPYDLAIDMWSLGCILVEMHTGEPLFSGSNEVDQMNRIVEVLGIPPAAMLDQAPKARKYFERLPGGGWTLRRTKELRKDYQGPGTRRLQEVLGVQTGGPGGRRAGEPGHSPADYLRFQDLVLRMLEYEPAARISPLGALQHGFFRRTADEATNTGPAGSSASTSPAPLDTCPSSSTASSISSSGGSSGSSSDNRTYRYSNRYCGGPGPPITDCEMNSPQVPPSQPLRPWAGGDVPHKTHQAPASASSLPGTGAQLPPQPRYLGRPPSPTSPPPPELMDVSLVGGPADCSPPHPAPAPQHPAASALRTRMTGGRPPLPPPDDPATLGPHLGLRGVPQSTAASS
Dual specificity protein kinase CLK3 (Homo sapiens), sequence (P49761 whole entry, looked up): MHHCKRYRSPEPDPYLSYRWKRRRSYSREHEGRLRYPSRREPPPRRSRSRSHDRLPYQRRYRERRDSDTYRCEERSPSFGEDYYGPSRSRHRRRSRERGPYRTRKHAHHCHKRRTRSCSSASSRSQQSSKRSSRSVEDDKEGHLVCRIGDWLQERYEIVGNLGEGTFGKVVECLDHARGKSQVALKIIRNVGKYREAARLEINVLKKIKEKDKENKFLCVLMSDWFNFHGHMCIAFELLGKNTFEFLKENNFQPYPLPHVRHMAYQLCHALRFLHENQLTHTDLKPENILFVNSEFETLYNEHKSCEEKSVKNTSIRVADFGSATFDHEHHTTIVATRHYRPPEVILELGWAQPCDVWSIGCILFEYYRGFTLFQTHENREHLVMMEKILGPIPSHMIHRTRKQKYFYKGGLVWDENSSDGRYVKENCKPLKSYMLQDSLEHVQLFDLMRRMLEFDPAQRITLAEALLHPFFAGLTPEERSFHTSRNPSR
Glycogen synthase kinase-3 alpha (Homo sapiens), sequence (P49840 2-483 limits assumed): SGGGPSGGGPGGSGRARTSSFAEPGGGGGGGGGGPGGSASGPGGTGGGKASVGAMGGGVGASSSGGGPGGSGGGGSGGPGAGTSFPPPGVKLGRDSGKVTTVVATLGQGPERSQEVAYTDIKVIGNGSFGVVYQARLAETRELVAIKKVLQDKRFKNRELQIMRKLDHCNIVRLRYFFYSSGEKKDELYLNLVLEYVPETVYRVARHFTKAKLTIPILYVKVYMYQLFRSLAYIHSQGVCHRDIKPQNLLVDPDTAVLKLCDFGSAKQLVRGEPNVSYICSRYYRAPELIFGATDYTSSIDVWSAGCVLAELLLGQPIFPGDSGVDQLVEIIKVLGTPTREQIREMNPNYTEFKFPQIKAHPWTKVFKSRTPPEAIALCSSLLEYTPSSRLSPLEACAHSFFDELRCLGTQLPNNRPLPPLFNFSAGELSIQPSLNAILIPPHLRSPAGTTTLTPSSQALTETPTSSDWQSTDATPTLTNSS
Glycogen synthase kinase-3 beta (Homo sapiens), sequence (P49841 whole entry, looked up): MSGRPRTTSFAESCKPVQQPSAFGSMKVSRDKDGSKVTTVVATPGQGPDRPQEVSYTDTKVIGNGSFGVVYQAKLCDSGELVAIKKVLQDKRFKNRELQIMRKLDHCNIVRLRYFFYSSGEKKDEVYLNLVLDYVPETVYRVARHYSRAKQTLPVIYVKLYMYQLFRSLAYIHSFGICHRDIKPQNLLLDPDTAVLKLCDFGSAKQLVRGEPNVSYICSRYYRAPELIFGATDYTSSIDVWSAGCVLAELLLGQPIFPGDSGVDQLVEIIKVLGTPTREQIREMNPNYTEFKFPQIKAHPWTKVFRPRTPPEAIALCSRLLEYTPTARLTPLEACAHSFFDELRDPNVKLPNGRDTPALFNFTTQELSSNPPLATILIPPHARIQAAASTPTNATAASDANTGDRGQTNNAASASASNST

In the case of `COC(=O)Nc1nc2cc(Oc3ccc(NC(=O)Nc4cccc(C(=O)O)c4)cc3)ccc2[nH]1`, the inhibition in experiment [1] is 0.74%; in experiment [2] it was -4.02%; in experiment [3] it was -1.76%; in experiment [4] it was -3.44%; in experiment [5] it was -1.48%; in experiment [6] it was 0.41%. For the same molecule, the inhibition in experiment [7] is -0.17%; in experiment [8] it was -2.54%; in experiment [9], 1.82%; in [10] it was -2.48%.

For `COc1ccc(-c2nn3ncccc3c2-c2ccnc(Nc3ccc(Cl)c(C(F)(F)F)c3)n2)cc1`, the inhibition in experiment [1] is 0.49%; in experiment [2], -0.17%; in experiment [3], 2.05%; in [4], -1.42%; in [5], 0.89%; in experiment [6] it was 1.06%. Moreover, the inhibition in [7] turned out to be 1.84%; in experiment [8], 2.46%; in [9], 3.98%; in experiment [10], 1.3%.

Regarding `CC1=C(C(=O)Nc2ccc3[nH]ncc3c2)C(c2ccc(Cl)c(Cl)c2)CC(=O)N1` (stereo unspecified), the inhibition is 2.49% in [1]; -0.12% in experiment [2]; 3.73% in experiment [3]; 0.77% in experiment [4]; 3.21% in experiment [5]; 1.35% in [6]. Further, the inhibition in experiment [7] is 2.88%; in experiment [8] it was 0.15%; in experiment [9], 4.5%; in [10] it was -0.24%.

Turning to `NS(=O)(=O)c1cccc(-c2ccc3c(NC(=O)C4CC4)n[nH]c3c2)c1`, the inhibition in experiment [1] was 1.36%; in experiment [2] it was 2.96%; in experiment [3], 3.42%; in experiment [4] it was 2.16%; in experiment [5] it was 3.65%; in [6], -1.18%. The inhibition in [7] is -0.6%; in experiment [8] it was 1.01%; in experiment [9], 3.15%.

For the molecule `Fc1cccc(COc2ccc(Nc3ncnc4sc(-c5cccs5)cc34)cc2Cl)c1`, the inhibition was -0.15% in experiment [1]; 1.88% in experiment [2]; 6.51% in experiment [3]; 1.39% in [4]; 2.06% in experiment [5]; -1.01% in [6]. Moreover, the inhibition in [7] came out at 1.17%; in [8], 1.69%; in [9], 6.14%; in [10] it was 1.97%.

For `Cc1cc(O)cc(C)c1/C=C/c1cncc(-c2nn[nH]n2)c1`, the inhibition in [1] was -1.62%; in experiment [2] it was 1.17%; in experiment [3], 2.98%; in experiment [4], -1.94%; in [5], -1.27%; in [6] it was 2.24%. Further, the inhibition in [7] was 3.95%; in experiment [8], -2.04%; in experiment [9], 3.03%; in experiment [10], -2.15%.

Take `COc1cc2ncn(-c3cc(OCc4ccccc4Cl)c(C(N)=O)s3)c2cc1OC`: the inhibition in experiment [1] is 4.39%; in experiment [2] it was 0.59%; in experiment [3] it was 4.21%; in [4], 1.28%; in [5], 0.48%; in experiment [6] it was 0.19%. Further, the inhibition in [7] turned out to be 2.53%; in experiment [8], 2.18%; in [9], 9.18%; in experiment [10], 1.21%.

Turning to `CCn1c(-c2nonc2N)nc2cncc(C(=O)N3CCNCC3)c21`, the inhibition in experiment [1] was 1.12%; in [2], 3.49%; in experiment [3], 4.33%; in experiment [4], 0.28%; in [5] it was -0.73%; in experiment [6], 4.35%. The inhibition in [7] came out at 7.99%; in [8], 2.98%; in experiment [9] it was 2.61%; in experiment [10], 1.93%.

Take `CN(C)c1cc2c(Nc3ccc4nc(Cc5ccccc5)[nH]c4c3)ncnc2cn1`: the inhibition worked out at 3% in [1]; 4.46% in experiment [2]; 6.18% in [3]; 1.66% in experiment [4]; 2.67% in experiment [5]; 3.79% in experiment [6]. Besides, the inhibition in experiment [7] stood at 5.25%; in [8], 2.41%; in experiment [9], 4.97%; in [10] it was 1.6%.

Consider `O=C1NC(=O)C(c2ccc(Cl)cc2)=C1Nc1ccc(Cl)c(C(=O)O)c1`, for which the inhibition in [1] was 4.58%; in experiment [2], 3.92%; in experiment [3] it was 17.2%; in experiment [4] it was 3.26%; in experiment [5] it was 8.51%; in experiment [6], -2.12%. For the same molecule, the inhibition in experiment [7] was -1.19%; in experiment [8] it was 21.4%; in [9] it was 72.1%.

Take `CCn1c(-c2nonc2N)nc2cncc(C(=O)N3CC[C@H](N)C3)c21`: the inhibition is 1.82% in experiment [1]; 12.7% in [2]; 49.4% in experiment [3]; 7.9% in experiment [4]; 44.4% in experiment [5]; 15% in experiment [6]. Besides, the inhibition is 59.5% in experiment [7], 3.29% in experiment [8], 19.3% in experiment [9] and 2.36% in experiment [10].

In the case of `CN1CCC(C(=O)Nc2n[nH]c3nnc(-c4ccccc4)cc23)CC1`, the inhibition in [1] was 2.52%; in experiment [2] it was 7.11%; in experiment [3], 33.9%; in [4] it was 7.12%; in [5], 31.9%; in experiment [6] it was 4.83%. The inhibition in experiment [7] amounted to 9.37%; in [8], 79.5%; in experiment [9], 85.7%.

With `CC(C)=Cc1cccc2c1/C(=N/Nc1ccc(S(N)(=O)=O)cc1)C(=O)N2`, the inhibition in experiment [1] was 1.83%; in experiment [2] it was -1.42%; in [3], 2.34%; in [4], 0.57%; in [5], 5.61%; in experiment [6], 0.58%. Besides, the inhibition in experiment [7] was found to be 2.29%; in experiment [8] it was 13.8%; in experiment [9], 53.5%; in [10], 7.42%.

With `O=C1NC(=O)C(N2CCc3ccccc32)=C1c1ccc(Cl)cc1`, the inhibition in experiment [1] was 2.44%; in [2], 3.12%; in experiment [3], 4.67%; in experiment [4], 0.13%; in experiment [5] it was 1.08%; in experiment [6], 3.3%. Also, the inhibition in [7] is 3.36%; in experiment [8], 3.79%; in experiment [9] it was 14%.

For the molecule `Cc1ccc(C(=O)NC2CCCCC2)cc1-c1ccc(C(=O)NCC2CC2)cc1`, the inhibition in [1] was 1.19%; in [2], 0.7%; in experiment [3], -0.59%; in [4], 0.96%; in [5], 0.46%; in experiment [6], 1.77%. For the same molecule, the inhibition in experiment [7] is 1.81%; in experiment [8] it was 1.78%; in experiment [9], 1.84%; in [10] it was 1.78%.

For the molecule `CCn1c(-c2nonc2N)nc2cnc(Oc3cccc(NC(=O)c4ccc(OCCN5CCOCC5)cc4)c3)cc21`, the inhibition in experiment [1] is 1.22%; in experiment [2], 0.91%; in experiment [3], 4.24%; in [4], 0.06%; in experiment [5] it was 0.86%; in experiment [6], 3.68%. In addition, the inhibition came out at 5.39% in experiment [7], 13.9% in [8], 56.5% in [9] and 10.2% in [10].

On to `CCN1CCC(CC(=O)Nc2n[nH]c3nc(-c4cccs4)c(Br)cc23)CC1`, for which the inhibition in experiment [1] is 4.44%; in experiment [2] it was 4.33%; in experiment [3], 20.6%; in [4], 4.83%; in [5] it was 22.3%; in experiment [6], -0.64%. Also, the inhibition in experiment [7] was determined as 14%; in experiment [8], 46.6%; in experiment [9] it was 78.3%; in [10] it was 26.6%.

Source of the values: ChEMBL document CHEMBL1961873, “Compounds: GSK PKIS; Assays: Nanosyn kinase panel” (2012).
